Experimental data as given in PubChem BioAssay AID837 (The Scripps Research Institute Molecular Screening Center, 2007).
Calls of active or inactive are those of the source.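 Rule for the calls: active = relative FRET score above 0.01, or acceptor fluorescence over 30% below the sample-well median; inactive = the rest.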

biological target: Protein Rev (Human immunodeficiency virus type 1 group M subtype B (isolate WMJ22)) (UniProt P05866); experiment: HIV-1 Rev-RRE binding inhibitors, retest, confirmation, biochemical, FRET, acceptor and relative FRET calls (AID 837); details: Fl-Rev peptide / Cy5-RRE RNA FRET, 1536-well; at 8 µM;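 note: relative FRET combines rise in Cy5 acceptor with fall in fluorescein donor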
Sequence (P05866 whole entry, looked up): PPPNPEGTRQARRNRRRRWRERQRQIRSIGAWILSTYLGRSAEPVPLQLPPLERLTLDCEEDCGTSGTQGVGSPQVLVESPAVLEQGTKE

Which outcome does the source give for `CCOC(=O)CSc1ccc(S(=O)(=O)N(C)C2CCCCC2)cc1[N+](=O)[O-]` here?
Its outcome is “inactive”.

For `CC12Cc3ccc4ccccc4c3C=C1C[N+](C)(C)C2` (stereo not given), which outcome is on record?
The outcome was “inactive”.

How did the outcome turn out when `O=C(N/N=C/c1cccc(F)c1)c1cc(-c2ccco2)nc2ccccc12` was run?
The outcome was “active; quenches the donor”.

For `N=c1n(CCO)c2ccccc2n1CCOc1ccccc1`, which outcome is on record?
Its outcome is “inactive”.

How did the outcome turn out when `CN=C1c2c(-c3ccccc3)c3cc(OC)ccc3n2CCN1C` was run?
The outcome was “inactive”.

Which outcome does the source give for `CCCCCCCCNc1ncnc2ccccc12` here?
The outcome was “inactive”.

Which outcome does the source give for `CC(C)CN=c1cc(-c2ccccc2)oc2ccc(Cl)cc12` here?
The outcome was “active”.

Which outcome does the source give for `CC1=NOC(=O)/C1=C/c1ccc(N(C)C)cc1` here?
Its outcome is “active; fluoresces like the donor”.

Which outcome does the source give for `CCCCN1C(=O)Cc2c1nc(N)c1c(N)nc(N(CCC)CCC)c(C#N)c21` here?
The outcome was “inactive”.

How did the outcome turn out when `Cn1nc(SCC(=O)O)sc1=S` was run?
Its outcome is “inactive”.

With `Nc1cccc2nc3ccccc3cc12` as the compound, how does the outcome read?
The outcome was “inactive”.

How did the outcome turn out when `Nc1nc(Nc2ccccc2)nc2ccccc12` was run?
Its outcome is “inactive”.

`FC(F)(F)c1cc(-c2ccco2)nc(NCc2ccc(Cl)cc2)n1` was tested. Which outcome did it give?
The outcome was “inactive”.

How did the outcome turn out when `OC(COc1ccc(C2C=CCC2)cc1)CN1CCCCC1` (stereo not given) was run?
The outcome was “inactive”.

`COn1cnnc1-c1ccccc1` was tested. Which outcome did it give?
Its outcome is “inactive”.

With `O=[N+]([O-])c1ccc2nc(-c3ccc(Cl)cc3)n(OCc3ccccc3)c2c1` as the compound, how does the outcome read?
The outcome was “inactive”.

How did the outcome turn out when `CCCCNCCCOc1cccc(Cl)c1Cl` was run?
Its outcome is “inactive”.

How did the outcome turn out when `NCCCCCc1nnc(SC/C=C/c2ccccc2)o1` was run?
Its outcome is “inactive”.

How did the outcome turn out when `c1ccc(CSc2ncnc3c2cnn3Cc2ccccc2)cc1` was run?
The outcome was “inactive”.

Which outcome does the source give for `OCCN=c1cc(-c2ccccc2)oc2ccc(Cl)cc12` here?
Its outcome is “inactive”.

Which outcome does the source give for `CC(C)(c1ccccc1)c1ccc(OCCCNCCO)cc1` here?
The outcome was “inactive”.

With `CC(C)OC(=O)c1c2nc3ccccc3nc2n2c1[nH]c(=O)c1ccccc12` as the compound, how does the outcome read?
The outcome was “inactive”.

`CN(C)CCCNC(=O)c1ccc(-c2nc(-c3ccc(Cl)cc3)cs2)cc1` was tested. Which outcome did it give?
Its outcome is “inactive”.

For `CCC1=NNc2cccc3c(OC)ccc1c23`, which outcome is on record?
Its outcome is “inactive”.

How did the outcome turn out when `Cc1ccsc1C1NC(=O)c2c(sc3c2CCN(C)C3)N1` (stereo not given) was run?
The outcome was “inactive”.

With `CCN(CC)CCCOc1ccc(C)cc1Br` as the compound, how does the outcome read?
The outcome was “inactive”.

With `Cc1nc(NC(=O)c2ccc(Br)o2)sc1C` as the compound, how does the outcome read?
Its outcome is “inactive”.

`C/C=C/c1ccc(OCCCNC2CCCC2)c(OC)c1` was tested. Which outcome did it give?
The outcome was “inactive”.

For `COc1ccc(NC(=O)Nc2ccc(N(C)C)cc2)cc1`, which outcome is on record?
The outcome was “inactive”.

Which outcome does the source give for `CCN1CCCC1CNC(=O)c1c(O)c2c([nH]c1=O)CCCC2` (stereo not given) here?
The outcome was “inactive”.

`CCOC(=O)c1cn2nc(-c3ccc(OCC)cc3)cc2nc1C1CCN(C(=O)OC(C)(C)C)CC1` was tested. Which outcome did it give?
Its outcome is “inactive”.

For `CC(C)COc1ccc(Cc2cnc(N)nc2N)cc1`, which outcome is on record?
Its outcome is “active”.

How did the outcome turn out when `Cc1ccc(C(=O)/C=C/c2ccccc2)o1` was run?
The outcome was “inactive”.

`Cc1nc(Nc2ccc(F)cc2)[nH]c(=O)c1CCC(C)C` was tested. Which outcome did it give?
The outcome was “inactive”.

For `Cc1ccc2[nH]c(=O)c3cc(C(=O)NCCN4CCN(C)CC4)sc3c2c1`, which outcome is on record?
The outcome was “inactive”.

For `N#Cc1c(NCCN)nc(-c2ccco2)c2c1CCCC2`, which outcome is on record?
The outcome was “inactive”.

How did the outcome turn out when `Cc1nc(Nc2ccncc2)c2oc3ccccc3c2n1` was run?
Its outcome is “active”.

Which outcome does the source give for `COC(=O)c1c(C(=O)OC)n(CCCN)c2ccc(C)cc12` here?
The outcome was “active”.

For `CC[n+]1c(/C=C/Nc2ccccc2)oc2ccccc21`, which outcome is on record?
The outcome was “active; fluoresces like the donor”.

How did the outcome turn out when `Cc1ccc(C(=O)NNC(=O)CSc2nnc3c(n2)[nH]c2ccc(F)cc23)cc1` was run?
Its outcome is “active; quenches the donor”.
